TIM10 inh: TIM10 yeast growth inhibition; S. cerevisiae TIM10 strain growth, BacTiter-Glo luminescence, 24 h; inhibition, % at 10 µM; hit rate 1.4% among 330,000; AID 463195;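 active = inhibition of 40% or more at the single tested concentration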;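 note: wild-type TIM10 isogenic control strain grown at permissive 25 °C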
NALP1 yeast inh: blocks the NALP1 inflammasome reconstituted in yeast | hit rate 0.61% among 280,000 | AID 2071 | S. cerevisiae NALP1/ASC/caspase-1 growth, X-gal OD620, 72 h | inhibition, % at 10 µM; in the data active = inhibition mostly above about 24%, no sharp cut-off; inactive = mostly below about 32%
tim23-1 inh: inhibits growth of tim23-1 mutant yeast. S. cerevisiae tim23-1 growth, BacTiter-Glo luminescence, 24 h. inhibition, % at 20 µM. hit rate 1.3% among 330,000. AID 463212;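 active = growth inhibition of the mutant yeast at or above 50%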;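 note: temperature-sensitive mutant grown at 25 °C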
NLRP3 yeast inh: NALP3 inhibition in yeast. Yeast reconstituted NLRP3/ASC/caspase-1, beta-gal luminescence, 24 h. inhibition, % at 10 µM. hit rate 0.39% among 330,000. AID 2825;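 active = inhibition of 50% or more; inactive = inhibition below 50%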
tim10-1 inh: tim10-1 yeast growth inhibition | inhibition, % at 20 µM | S. cerevisiae tim10-1 ts strain growth, BacTiter-Glo, 24 h | hit rate 2.2% among 330,000;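 active = inhibition of at least 40%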;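 note: mutant grown at 25 °C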
tim10 confirm: confirmation of TIM10 yeast growth inhibitors; shares compounds with TIM10 inh; S. cerevisiae tim10 strain growth, BacTiter-Glo luminescence, 24 h; inhibition, % at 10 µM; hit rate 63% among 4,600; AID 463215;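 active = inhibition of yeast growth at or above a set limit in either of two replicates at 10 µM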; note: this counterscreen used the strain with wild-type TIM10
tim23-1 conf: tim23-1 yeast growth inhibition, confirmed | shares compounds with tim23-1 inh | inhibition, % at 20 µM | hit rate 83% among 4,400 | S. cerevisiae tim23-1 growth, BacTiter-Glo luminescence, 24 h;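 active = inhibition above about 39% in either of two replicate wells at 20 µM, limit read from the data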;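 note: temperature-sensitive tim23-1 mutant grown at 25 °C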
Large screens that a line does not name were inactive (follow-up assays come after a bar, where shown). This is a sample that favours compounds with a hit; in the whole collection about 4% have one here.

Cc1cc2cc(C=O)c(Cl)nc2cc1C	TIM10 inh 44.5, tim23-1 inh 64.2 | tim10 confirm 28.1 | tim23-1 conf 80.6
Clc1nc(-c2ccccn2)nc2scc(-c3ccccc3)c12	TIM10 inh 49.6, tim23-1 inh 51.9 (no result: NALP1 yeast inh) | tim10 confirm inactive | tim23-1 conf 58.1
O=C(c1ccc(Cl)cc1)C(CN1CCCCC1)c1ccccc1 (stereo not drawn)	TIM10 inh 58, tim23-1 inh 62 | tim10 confirm 63 | tim23-1 conf inactive
CC(C)c1ccc(NC(=S)NNC(=O)c2cccnc2)cc1	none
CCc1ccc(/C=N/n2c(COc3ccccc3)n[nH]c2=S)cc1	TIM10 inh 44, tim23-1 inh 61 | tim10 confirm 42 | tim23-1 conf inactive
O=C(C1CCCN(S(=O)(=O)c2ccc(Br)cc2)C1)N1CCN(Cc2ccccc2)CC1 (stereo not drawn)	none
Cc1cccc2cc(/C=C/C(=O)c3ccco3)c(Cl)nc12	TIM10 inh 43, tim23-1 inh 50 (no result: NALP1 yeast inh) | tim10 confirm inactive | tim23-1 conf 52
Cc1cc(C)n2nc(-c3ccccc3)c(-c3ccccc3)c2n1	none
CC1(C)Oc2ccc(C(=O)NNC(=O)Nc3ccccc3)cc2NC1=O	none
Oc1ccc(/C=N/Nc2ncc(Br)cn2)c(O)c1	TIM10 inh 67.0, tim23-1 inh 70.1 | tim10 confirm inactive | tim23-1 conf 66.9
O=C(CCn1nnnc1CN1CCOCC1)N1CCC(c2cccc(Cl)c2)C1 (stereo not drawn)	none
COC(=O)c1cccc(NC(=O)/C=C/c2ccc([N+](=O)[O-])cc2)c1	none
FC(F)(F)c1cccc(NC(=S)NNC(=S)Nc2ccc(Cl)cc2)c1	TIM10 inh 58.9, tim23-1 inh 64.9 (no result: NALP1 yeast inh) | tim10 confirm 73.2 | tim23-1 conf inactive
Cc1cc(S(=O)(=O)c2ccc([N+](=O)[O-])cn2)ccc1Br	TIM10 inh 44.4, tim23-1 inh 86.3 (no result: NALP1 yeast inh) | tim10 confirm 60.5 | tim23-1 conf 80.6
CC1=NN(c2ccc(N)cc2)C(=O)C1	none
CC(C)CN(C(=O)c1cccc(S(=O)(=O)N2CCN(C)CC2)c1)C1CCS(=O)(=O)C1 (stereo not drawn)	none (no result: NALP1 yeast inh)
Cc1cc(=O)[nH]c(SCC2COC3(CCCCC3)O2)n1 (stereo not drawn)	none
Cc1nn(Cc2ccccc2)c2c1C(c1ccncc1)C(C#N)=C(N)O2 (stereo not drawn)	none
N#CC1=C(N2CCCCC2)c2cc3c(n2C1=O)CCCC3	TIM10 inh 44, tim23-1 inh 52 | tim10 confirm 33 | tim23-1 conf 57
Oc1c(Br)cc(Br)cc1C=Nc1ccc2c(c1)OCO2	TIM10 inh 66.4, tim23-1 inh 82.5 | tim10 confirm 51.5 | tim23-1 conf 72.0
Oc1ccccc1N=Nc1nc(-c2ccccc2)c(-c2ccccc2)[nH]1	TIM10 inh 56.0, tim23-1 inh 52.8 | tim10 confirm 57.2 | tim23-1 conf 62.2
Cc1ccc(C(=O)NC(=S)Nc2ccccc2C(F)(F)F)cc1C	none
Cc1ccccc1C(=O)N/N=C/c1ccc([N+](=O)[O-])s1	TIM10 inh 52, tim23-1 inh 76 | tim10 confirm 47 | tim23-1 conf 66
COc1ccc(/C(N)=N/OC(=O)CN(C)S(=O)(=O)c2ccccc2)cc1	none
CC(=O)N(Cc1ccc(F)cc1)c1cccc(C)c1C	none
COc1ccc(C(=O)/C=C/C(=O)N(CC(=O)NC2CCCCC2)Cc2cccs2)c(O)c1	TIM10 inh 49, tim23-1 inh 62 | tim10 confirm 47 | tim23-1 conf 36
COc1cccc(/C=N/Nc2nccnc2Cl)c1O	tim23-1 inh 67 | tim23-1 conf 61
O=C(c1cc2ccccn2n1)N1CCN(c2cccc(C(F)(F)F)c2)CC1	none
CNC(=O)c1nc(C)n(-c2ccc(Cl)cc2Cl)n1	none
Cc1ccc(S(=O)(=O)N2CCCOC2CNC(=O)C(=O)NCc2ccco2)cc1 (stereo not drawn)	none
O=C(/C=C/c1ccccc1)Nc1ccc2c(c1)OCCO2	TIM10 inh 45.6, tim23-1 inh 54.2 | tim10 confirm inactive | tim23-1 conf 70.4
Cc1cc(-c2ccccc2)nc(N/N=C/c2ccc(O)cc2O)n1	TIM10 inh 56.7, tim23-1 inh 63.9 | tim10 confirm 61.2 | tim23-1 conf 70.3
Cc1ccc(CNS(=O)(=O)c2ccc3c(c2)OCCO3)cc1	TIM10 inh 41.3, tim23-1 inh 55.5 | tim10 confirm 41.5 | tim23-1 conf 46.2
CCOC(=O)c1cnc2ccccc2c1NCCO	none
COc1cccc(/C=N/Nc2ncnc3scc(-c4ccccc4)c23)c1O	TIM10 inh 54.5, tim23-1 inh 59.0 | tim10 confirm 67.1 | tim23-1 conf 59.7
CCOC(=O)c1c(C)[nH]c(C(=O)COC(=O)COc2ccccc2C=O)c1C	TIM10 inh 53, tim23-1 inh 54 | tim10 confirm 51 | tim23-1 conf 62
FC(F)(F)c1ccncc1-c1nnnn1-c1ccc(Cl)cc1	none
N#Cc1nc(NCC(F)F)nc(Nc2cc(F)cc(F)c2)n1	TIM10 inh 42.3, tim23-1 inh 68.8 (no result: NALP1 yeast inh) | tim10 confirm 49.8 | tim23-1 conf 65.5
Clc1ccc(-c2onc3c2CCCC3)cc1	none
Cc1cc([N+](=O)[O-])ccc1NC(=O)C(C)NC1CCCCC1 (stereo not drawn)	none
Cc1ccc(/C=C(\C#N)C(=O)N2CCCC2)c(C)c1	TIM10 inh 44.6, tim23-1 inh 52.4 | tim10 confirm 38.6 | tim23-1 conf 49.6
CCOC(=O)c1ccc(Nc2cc(C)nc(-c3ccccc3O)n2)cc1	none
c1ccc(N/N=C(\Cc2nc3ccccc3[nH]2)c2ccccc2)cc1	TIM10 inh 48.4, tim23-1 inh 58.2 | tim10 confirm inactive | tim23-1 conf 60.0
COc1cc(NC(=O)Cn2cnc3c(NCc4ccccc4)ncnc32)cc(OC)c1OC	none (no result: NALP1 yeast inh, NLRP3 yeast inh)
CCN(CC)C(=O)c1cc([N+](=O)[O-])cc2c1-c1ccc([N+](=O)[O-])cc1C2=C(C#N)C#N	TIM10 inh 40.5, tim23-1 inh 50.6 | tim10 confirm inactive | tim23-1 conf 74.3
Nc1ccc(-c2nc(-c3ccccc3)nc3ccccc23)cc1	TIM10 inh 56.2, tim23-1 inh 66.7 | tim10 confirm 54.2 | tim23-1 conf 57.0
Oc1ccc(Cl)cc1/C=C/c1ccc2cccc(O)c2n1	TIM10 inh 63.5, tim23-1 inh 58.2 | tim10 confirm 62.7 | tim23-1 conf inactive
Cc1nn2c(NCc3ccccn3)c3c(nc2c1-c1ccccc1)CCC3	TIM10 inh 55.3, tim23-1 inh 56.3 (no result: NALP1 yeast inh) | tim10 confirm 52.3 | tim23-1 conf 57.1
COc1cc(CCC(=O)Nc2ccc(Cl)c(C(F)(F)F)c2)cc(OC)c1OC	none
Cc1ccc(NC(=O)COC(=O)c2ccccc2-c2nc3ccccc3s2)c(C)c1	none
O=[N+]([O-])c1ccc(O)c(/C=N/NC(=S)Nc2ccc(Cl)cc2Cl)c1	TIM10 inh 45.7, tim23-1 inh 81.2 (no result: NALP1 yeast inh) | tim10 confirm 43.1 | tim23-1 conf 77.0
O=C(Nc1nncs1)c1cccc(S(=O)(=O)N2CCc3ccccc32)c1	none
